# Where a name gives a salt, the structure may show the parent alone.
# Test system: Haemophilus parainfluenzae
# Test: growth AUC normalised to DMSO control (fraction of control); higher = less growth inhibition, active = hit call of the paper
# Conditions: 20 µM;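 active = AUC significantly below DMSO controls by Student t-fit with adjusted P under 0.01; inactive = not significantly reduced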
# Procedure, shortened: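 Hemin and NAD were added to the medium for Haemophilus parainfluenzae. All pathogens, after two anaerobic passages, were inoculated at a starting OD578 of 0.01 into pre-reduced mGAM plates with 20 μM compound and 1% DMSO under breathable seals, and OD578 was read hourly for 24 h in three biological replicates. AUC of each growth curve was obtained with the trapezoidal rule up to the exponential-to-stationary transition and normalised to DMSO controls from the same plate.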
row,Compound,growth AUC normalised to DMSO control
1,O=C1CN(/N=C/c2ccc([N+](=O)[O-])o2)C(=O)N1 [Nitrofurantoin],0.369 (active)
2,Cc1cccc(C)c1NC(=O)CN1CCN(CCCC(c2ccc(F)cc2)c2ccc(F)cc2)CC1 [Lidoflazine],1.02 (inactive)
3,CCN1CCN(C(=O)N[C@@H](C(=O)N[C@@H]2C(=O)N3[C@@H]2SC(C)(C)[C@@H]3C(=O)O)c2ccccc2)C(=O)C1=O [Piperacillin sodium salt],0.0495 (active)
4,COc1ccc2c3c1O[C@H]1C[C@@H](O)C=C[C@@]31CCN(C)C2 [Galanthamine hydrobromide],0.988 (inactive)
5,CC(=O)Oc1cc(C(F)(F)F)ccc1C(=O)O [Triflusal],0.819 (inactive)
6,CC(=O)Oc1cccc2c1C(=O)c1c(OC(C)=O)cc(C(=O)O)cc1C2=O [Diacerein],0.779 (active)
7,Nc1ccc(C(=O)O)c(O)c1 [Aminosalicylic acid],1.09 (inactive)
8,N=C(N)NC(=O)Cc1c(Cl)cccc1Cl [Guanfacine hydrochloride],1.01 (inactive)
9,Cn1c(=O)c2c(ncn2C)n(C)c1=O [Caffeine],1.04 (inactive)
